SRC2 inh: human SRC2 (NCOA2) inhibition; inhibition, % at 9 µM; actives 0.17% (n = 370,000); Q15596; HEK293 GAL4-SRC2 luciferase reporter, luminescence;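 active = inhibition above the mean inhibition of all tested compounds plus 3 SD, set per campaign, cut at about 52% in these data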
GalR3 antagonist: human GalR3 antagonism. actives 0.44% (n = 360,000). AID 651719. HEK293 GalR3-CNG cAMP membrane potential fluorescence; galR3 body fused to GalR1 C-terminus. inhibition, % at 3 µM;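 active = inhibition above the screen-wide average plus 3 SD, cut at about 13% in these data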;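 note: forskolin and galanin both at EC90 stimulate the cells; cAMP rise reported by CNG channel membrane potential dye signal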
NR5A2 inv ag: inverse agonists of human LRH-1 (NR5A2). O00482. HEK293T StAR-luciferase reporter, LRH-1 transfected, 24 h. inhibition, % at 3.6 µM. actives 0.13% (n = 360,000). AID 602396;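 active = inhibition above the mean inhibition of all tested compounds plus 3 SD, cut at about 73% in these data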
Target sequence (O00482 whole entry, looked up): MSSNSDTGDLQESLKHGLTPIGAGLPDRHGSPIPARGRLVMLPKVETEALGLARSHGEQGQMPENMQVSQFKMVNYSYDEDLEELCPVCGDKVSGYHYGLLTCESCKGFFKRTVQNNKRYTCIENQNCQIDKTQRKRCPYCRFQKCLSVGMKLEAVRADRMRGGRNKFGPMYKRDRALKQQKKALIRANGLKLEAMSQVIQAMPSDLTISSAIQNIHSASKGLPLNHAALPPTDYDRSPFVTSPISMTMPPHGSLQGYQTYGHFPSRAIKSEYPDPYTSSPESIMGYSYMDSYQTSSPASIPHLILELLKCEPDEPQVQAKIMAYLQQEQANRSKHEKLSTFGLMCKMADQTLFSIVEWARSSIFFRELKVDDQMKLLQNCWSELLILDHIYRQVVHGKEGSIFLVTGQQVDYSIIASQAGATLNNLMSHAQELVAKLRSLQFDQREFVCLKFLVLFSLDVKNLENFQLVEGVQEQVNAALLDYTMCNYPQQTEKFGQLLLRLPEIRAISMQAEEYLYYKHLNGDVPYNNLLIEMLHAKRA
NCOA1 inh: inhibitors of human steroid receptor coactivator 1 (SRC1); Q15788; HEK293 GAL4-SRC1 luciferase reporter, luminescence; inhibition, % at 3.6 µM; actives 0.12% (n = 360,000); AID 588354;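 active = inhibition above the campaign mean plus 3 SD, with each screening campaign given its own cutoff, cut at about 60% in these data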
COUP-TFII inh: inhibitors of human COUP-TFII (NR2F2). actives 0.7% (n = 370,000). P24468. inhibition, % at 8.6 µM. HEK293T NGFI-A luciferase reporter, luminescence;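 active = inhibition above a per-plate cutoff, mean inhibition of test wells between control levels plus 3 SD, cut at about 38% in these data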;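 note: cells cotransfected with COUP-TFII expression vector driving the NGFI-A reporter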
SRC3 inh: inhibitors of human steroid receptor coactivator 3 (SRC3); HEK293 GAL4-SRC3 luciferase reporter, luminescence; inhibition, % at 3.6 µM; actives 0.17% (n = 360,000); AID 588352;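 active = inhibition above a per-campaign cutoff, the mean of all compounds plus 3 SD, cut at about 60% in these data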;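 note: higher means less SRC3-driven luciferase light from the GAL4 reporter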
GalR3 antag conf: confirmation of human galanin receptor 3 antagonists; shares compounds with GalR3 antagonist; HEK293 GalR3 CNG cAMP biosensor, membrane potential fluorescence; galR3 fused to GalR1 carboxy tail; challenged with forskolin and galanin at EC90; inhibition, % at 3 µM; actives 59% (n = 1,600);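 active = inhibition above the primary screen's cutoff, the mean inhibition of all screened compounds plus 3 SD, cut at about 13% in these data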
HEK-CNG parental: counter-screen for GalR3 antagonists: nonspecific agonists in parental HEK-CNG cells; shares compounds with GalR3 antagonist; HEK293-CNG parental cells, cAMP membrane potential fluorescence; normalised: DMSO wells 0%, forskolin wells 100%; activation, % at 3 µM; actives 10% (n = 1,600); AID 652268; in the data active = activation above about 1.3%
Each line names hits and unclear results; the compound was inactive in the other large screens (follow-up assays come after a bar, where shown). Only some compounds are listed: those with a hit (about 1.1% of all), similar ones and a draw of the others.

COc1ccc2c3c([nH]c2c1)[C@]1(CCNC=O)Nc2ccccc2C1=NCC3	none (no result: SRC2 inh, GalR3 antagonist, NR5A2 inv ag, NCOA1 inh, SRC3 inh)
C[C@H]1[C@@H](OC(=O)Nc2ccc(C(F)(F)F)cc2)CC[C@@]23CCCN2C(=O)CCC[C@@H]13	none (no result: SRC2 inh, GalR3 antagonist, NR5A2 inv ag, NCOA1 inh, SRC3 inh)
COc1cc(/C=N\NC(=O)c2ccc(-c3ccccc3)cc2)cc(OC)c1O	none
CCCCc1nnc(NC(=O)c2nc3nccc(C)n3n2)s1	none
COc1ccc(Cc2nnc(N/N=C/c3ccc(Br)cc3)[nH]c2=O)cc1OC	none
COc1ccc(S(=O)(=O)NCc2ccco2)cc1-c1nnc2c3ccccc3c(C)nn12	GalR3 antagonist 27.6 | GalR3 antag conf 14.7 | HEK-CNG parental inactive
Fc1ccc(-[n+]2nc(Nc3ccccc3)sc2-c2c(Cl)cccc2Cl)cc1	none
O=C(NCc1ccccc1)c1cc[n+](CC(=O)c2cccs2)cc1	GalR3 antagonist 13 | GalR3 antag conf inactive | HEK-CNG parental inactive
Cc1cc(C2=NNC(=NC3CCCCC3)SC2)c(C)n1-c1c(C)n(C)n(-c2ccccc2)c1=O	none
O=C(C=C=Nc1ccccc1)C(=O)N=C=Cc1ccccc1	GalR3 antagonist 18 | GalR3 antag conf inactive | HEK-CNG parental inactive
COC(=O)[C@@]12CCCCC3=C1N(CCC3)C(=O)[C@H]2CC(=O)NCc1ccc(C)o1	none (no result: GalR3 antagonist, NR5A2 inv ag, NCOA1 inh, SRC3 inh)
CCC(=O)Nc1ccc(F)c(Cl)c1	none (no result: GalR3 antagonist) | GalR3 antag conf inactive | HEK-CNG parental inactive
COc1cccc(C2c3c(-c4cc(Cl)c(C)cc4O)n[nH]c3C(=O)N2Cc2cccnc2)c1 (stereo unspecified)	none
O=C(CNc1ccccc1F)Nc1cc(S(=O)(=O)N2CCCCC2)ccc1Cl	none
Cc1ccc(C=Nn2c(-c3n[nH]c4c3CCC4)n[nH]c2=S)o1	none (no result: GalR3 antagonist, NR5A2 inv ag, NCOA1 inh, SRC3 inh)
COc1ccc(CCC(=O)OCC(=O)Nc2sccc2C(N)=O)cc1OC	GalR3 antagonist 99 | GalR3 antag conf 92 | HEK-CNG parental inactive
CCc1nnc(NC(=O)c2nc3nc(C)cc(C)n3n2)s1	GalR3 antagonist 13 | GalR3 antag conf inactive | HEK-CNG parental inactive
O=C(COC(=O)/C=C/c1cccc(Cl)c1)Nc1ccc2[nH]c(=O)[nH]c2c1	GalR3 antagonist 35.5 | GalR3 antag conf 44.2 | HEK-CNG parental 6.9
O=C(c1ccc(C#Cc2ccccc2)cc1)N1CCC(O)CC1	none (no result: GalR3 antagonist, NR5A2 inv ag, NCOA1 inh, SRC3 inh)
COc1ccc(-c2nnn(CC(=O)N(CC(=O)NC3CCCC3)Cc3ccco3)n2)cc1OC	GalR3 antagonist 21 | GalR3 antag conf 14 | HEK-CNG parental inactive
N#Cc1cc(F)cc(OC[C@@H](O)CN2CCC(C(O)(c3ccccc3)c3ccccc3)CC2)c1	none (no result: GalR3 antagonist, NR5A2 inv ag, NCOA1 inh, SRC3 inh)
O=C(N/N=C/c1cc(Cl)ccc1O)C(=O)Nc1ccccc1OC(F)(F)C(F)F	GalR3 antagonist 22.3, SRC3 inh 68.2 | GalR3 antag conf 66.1 | HEK-CNG parental inactive
O=C1c2ccccc2C(=O)N1CCC#Cc1ccc2cc(CCO)oc(=O)c2c1	GalR3 antagonist 13 | GalR3 antag conf inactive | HEK-CNG parental inactive
CC(C)NC(=O)NC(=O)COC(=O)Cc1c(F)cccc1Cl	GalR3 antagonist 25.1 | GalR3 antag conf 13.7 | HEK-CNG parental inactive
COc1ccc(-n2c(SCC(=O)NCCCSC)nnc2-c2ccncc2)cc1	none (no result: GalR3 antagonist, NR5A2 inv ag, NCOA1 inh, SRC3 inh)
C#CCNC(=O)C[C@H]1C[C@@]2(C(=O)OC)C(=C[C@H](C3CCCC3)O[C@@H]2C)N(CCc2ccc(OC)c(OC)c2)C1=O	none (no result: GalR3 antagonist, NR5A2 inv ag, NCOA1 inh, SRC3 inh)
C#CCN1CC(N(C)CCOC(=O)c2ccc(OC)c(OC)c2)CS1(=O)=O (stereo unspecified)	none (no result: GalR3 antagonist, NR5A2 inv ag, NCOA1 inh, SRC3 inh)
CC(C)(C)OC(=O)N1CCC(N[C@@H](Cc2ccccc2)C(=O)NCCc2c[nH]c3ccccc23)(C(=O)NC2CCCCC2)CC1	none (no result: SRC2 inh, GalR3 antagonist, NR5A2 inv ag, NCOA1 inh, SRC3 inh)
Oc1cccc(Oc2ncc(C(F)(F)F)cc2Cl)c1	GalR3 antagonist 13 | GalR3 antag conf inactive | HEK-CNG parental inactive
COc1ccc(CCC(=O)OCC(=O)Nc2sccc2C(N)=O)cc1	none

High-throughput results from PubChem.
